LDHA inh – blocks human lactate dehydrogenase A; 480,000 compounds, 0.15% hits; P00338; activity change, % (values are at about 110 or 230 µM); purified LDHA, NADH/diaphorase-resazurin fluorescence; stronger effect = lower value; in the data active means activity change below about -30%; inconclusive means mostly about -25% to -30%;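 further: plate controls were DMSO wells for no effect and wells without enzyme for full effect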
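Resorufin fluorescence (ex540/em590), read at 0 and 20 min after diaphorase/resazurin addition, reports the NADH left after a 5 min room-temperature reaction of 2 nM human LDH5 with 0.06 mM NADH and 0.2 mM pyruvate.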
DRD3 agonist – D3 dopamine receptor (human) agonism | D3R DiscoveRx beta-arrestin cells, luminescence, 90 min | 410,000 compounds, 0.58% hits | max activation, % | P35462; in the data active means max activation above about 30%; further: 0% is about no effect
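Agonist-mode cell screen: cells plated at 1500/well and incubated overnight at 37 °C, then exposed to library compounds for 90 min at 37 °C. Detection reagent was added for 30–60 min at room temperature, and luminescence was read.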
pAkt inh – Akt phosphorylation inhibition | Neuro2A IGF-stimulated pAkt S473 HTRF, 20 min; stronger effect = lower value | activity change, % for hits at 50 µM | 360,000 compounds, 0.32% hits | AID 651550; in the data active means activity change below about -80%; inconclusive means mostly about -51% to -80%; further: on the % scale 0 is the no-effect control and ±100 the full control effect
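Single-point screen (50 µM final compound) in Neuro2A cells stimulated 20 min with 6 nM IGF at 37 deg C. After lysis, Ser473-phosphorylated Akt read by HTRF (ex 330 nm, em 615/665 nm) as the 665/615 ratio.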
RGS4 inh – human RGS4 inhibition | P49798 | Potency, µM (doses to about 114 µM), for inactives: at the top dose activity change, negative = inhibition, actives largely listed as inhibitors | 390,000 compounds, 0.039% hits | Transcreener GDP fluorescence polarization, RGS4-accelerated GTP hydrolysis; active means well fitted inhibition curve with a large enough effect; inconclusive means small, poorly fitted or top-dose-only effect; inactive means no such curve, though single readings can be large or run the other way; further: potency means the concentration at half of the fitted maximal effect; on the % scale 0 is the no-effect control and ±100 the full control effect; nearly all actives have a fitted effect of over 75% in size
Target sequence (P49798 whole entry, looked up): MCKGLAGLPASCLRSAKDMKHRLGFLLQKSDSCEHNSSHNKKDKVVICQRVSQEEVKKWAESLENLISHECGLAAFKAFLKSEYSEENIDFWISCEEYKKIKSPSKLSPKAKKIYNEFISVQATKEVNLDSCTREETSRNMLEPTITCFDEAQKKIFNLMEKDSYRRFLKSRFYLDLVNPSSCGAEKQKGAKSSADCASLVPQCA
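MLSMR compounds (23 nl, pin-transferred) preincubated 10 min at room temperature with a 500nM (2x) first reagent, then RGS4 at 900nM (2x) plus Transcreener GDP mix added; fluorescence polarization (620/688 nm) read before and after 90 min at 30 °C.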
D3 antag – antagonists of human D3 dopamine receptor; D3R cells, DiscoveRx beta-arrestin luminescence, antagonist mode; stronger effect = lower value; max response, negative = inhibition, %; 360,000 compounds, 2.5% hits; AID 652054; in the data active means max response below about -50%; inconclusive means no clear call, values can overlap the other calls; further: on the % scale 0 is the no-effect control and ±100 the full control effect
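Cells plated overnight at 1500 cells/well, then exposed to library compounds with dopamine controls for 90 minutes at 37 degrees C. DiscoveRx reagent added for 30–60 minutes at room temperature; luminescence read, quantitative HTS format.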
PI4K2A inh – inhibitors of human PI4K2A | Q9BTU6 | purified PI4K2A, ADP-Glo luminescence, 1 h; stronger effect = lower value | activity change, negative = inhibition, % at 76.9 µM | 420,000 compounds, 0.13% hits; in the data active means activity change below about -50%; inconclusive means mostly about -30% to -49%;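 further: -100% = wells without enzyme as full effect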
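Compounds are screened against recombinant PI4K2A using PI as substrate and ATP, the latter dispensed at 300 microM. Reactions run one hour at ambient temperature before ADP-Glo detection; full inhibition defined by wells lacking enzyme.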
Numbers without * were called inactive; i = inactive; u = inconclusive; x = not tested or not shown. Rows were chosen to be rich in hits. Some 2.8% of all compounds tested hit in one or more screens of this group.

SMILES	LDHA inh	DRD3 agonist	pAkt inh	RGS4 inh	D3 antag	PI4K2A inh
CC(C)CC(=O)Nc1cc2c(cc1Sc1ccccc1Cl)n(C)c(=O)n2C	1	x	x	x	x	x
CC(=O)CCC(=O)CNC(=O)CC[C@H]1O[C@@H](n2ccc(=O)[nH]c2=O)[C@H](O)[C@@H]1O	-9	-3	i	x	0	5
COc1ccc(CCNC(=O)C2CC(c3cc(C(F)(F)F)cc(C(F)(F)F)c3)=NO2)cc1 (centres undefined)	3	33*	i	-10%	5	-5
COc1cccc(NC(=O)C(=O)N/N=C/c2cc(C)n(-c3ccc(Cl)c(Cl)c3)c2C)c1	5	-9	i	-5%	-94*	-7
Cc1ccc2cc3c(nc2c1)N(Cc1ccco1)CC3	-3	1	i	u	-56*	4
Cc1cccc(NC(=S)NNC(=O)c2csc(C(C)C)c2)c1	-14	-3	i	-24%	15	2
CCC(C)NCCOc1cccc(Br)c1 (centres undefined)	-24	0	i	-18%	-72*	-1
COc1ccccc1NC(=O)CSc1nc(N)c(C#N)cc1C#N	-1	0	i	13%	-12	-1
c1ccc(-c2c(SSc3c(-c4ccccn4)c(-c4ccccn4)n4ccccc34)c3ccccn3c2-c2ccccn2)nc1	2	x	x	x	x	x
COc1cc(C#N)ccc1OC(=O)c1ccc(F)cc1Cl	-1	x	x	x	x	x
CN(Cc1ccc2ccccc2c1)C(=O)c1ccsc1	4	x	x	x	x	x
CN(C)C(CNc1ccc(S(C)(=O)=O)cc1[N+](=O)[O-])c1ccccc1 (centres undefined)	-3	-20	i	32%	-64*	1
CCOC(=O)c1ccc(NC(=S)Nc2ccc(C)cc2)cc1	-3	1	i	-12%	1	5
CCC(C)NCCOCCOc1ccc(Cl)c2ccccc12 (centres undefined)	-16	-14	i	-15%	-56*	-1
CCC(=O)Nc1ccc(-c2nc3ccc(C)cc3o2)cc1	-5	x	x	x	x	x
O=S(=O)(/C=C/c1ccccc1)NC1CCCCCC1	-3	-10	i	u	-19	-2
Cc1[nH]n2c(=O)c3c(nc2c1-c1ccccc1)CCCC3	-3	0	i	-16%	-25	6
Cc1ccc(CN2C(=O)C(=O)c3cc(C)ccc32)cc1	5	-11	i	-34%	-54*	14
Cc1nc(-c2ccc(C(=O)N3CCOCC3)cc2)cs1	-10	5	i	5%	5	-17
Cc1ccc2nc(-c3ccc(NS(C)(=O)=O)cc3)cc(-c3ccccc3)c2c1	1	18	i	41%	-16	4
CNC(=O)COC(=O)c1cc(-c2ccc(C)o2)nc2ccccc12	-3	x	x	x	x	x
CC1CCN(CCCNC(=O)C2CCCN(c3ncnc4c3nc3n4CCCCC3)C2)CC1 (centres undefined)	-4	-6	i	-21%	-16	-1
Cc1oc2ccc(NS(=O)(=O)c3ccccc3)cc2c1C(=O)O	-2	x	x	x	x	x
CC1([N+](=O)[O-])COC2(CCCCC2)OC1	-12	83*	i	6%	-50*	-9
Cc1ccc(C)c(Oc2ncnc(N)c2[N+](=O)[O-])c1	4	2	i	-8%	2	-3
SMILES	LDHA inh	DRD3 agonist	pAkt inh	RGS4 inh	D3 antag	PI4K2A inh
Cc1cc(C(=O)N2CCCc3cc(C(F)(F)F)ccc32)c2ccccc2n1	8	x	x	x	x	x
CC(=O)NC(CC(C)C)C(=O)NC(Cc1ccccc1)C(N)=O (centres undefined)	-4	30*	i	-3%	9	2
N#Cc1cccnc1NCCNC(=O)Nc1cn[nH]c1	-6	x	x	x	x	x
Nc1ccc2oc3ncccc3c(=O)c2c1	-3	1	i	-31%	-98*	7
Cc1cccc(-c2noc(-c3cccc(Br)c3)n2)c1	-5	x	x	x	x	x
CCOC(=O)CN(C(=O)CSc1nnc(CNc2ccc(F)cc2)o1)c1ccccc1	5	-3	i	-48%	-80*	-1

Source: PubChem BioAssay
